Measured values reported in PubChem BioAssay (EPA / NIEHS).
Values joined by “and” are separate entries in the source; they are usually repeats but may differ in a detail not shown here. Equal values may be shown once. Inconclusive results are not listed. Some structures have more than one record in an assay (separate samples or runs), and their calls can disagree. Active and inactive are the calls of the source. How the source made its calls, unless noted: active means hit-call score of the fitted dose curve at least 0.9, where 1 is the maximum; inconclusive means response in the unintended direction; inactive means score below 0.9.

Legend:
SERPINA7 (gene 6906) = experiment: CCTE_GLTED_hTBG: CCTE's human Thyroxine-binding Globulin (TBG) Inhibition Assay, Great Lakes Toxicology and Ecology Division (GLTED) Lab (AID 2284343);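 further: active chemicals lower fluorescence versus DMSO baseline by displacing probe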
Summary of the method: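 Steps: combine TBG with chemical; incubate 2 hours so that disruptors release ANSA; record fluorescence (380 ex, 475 em). Loss of signal was fitted against DMSO controls.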

[1] = CCTE_Mundy_HCI_iCellGluta_NOG_NeuronCount: CCTE's Neurite Outgrowth Assay in iCellGluta cells for Neuron Count, Mundy Lab (AID 2284340);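 further: cells fixed about 48 h after compound addition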
Summary of the method: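 Neuron count read by automated high-content imaging of Hoechst 33342 and betaIII-tubulin/Alexa Fluor-488 labelling in human iPSC glutamatergic neurons. Activity fitted relative to DMSO.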

[2] = CCTE_Mundy_HCI_iCellGluta_NOG_NeuriteCount: CCTE's Neurite Outgrowth Assay in iCellGluta cells for Neurite Count, Mundy Lab (AID 2284342);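 further: chemical exposure about 48 hours starting 2 hours after plating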
Experimental: CCTE_Mundy_HCI_iCellGluta_NOG is a multiplexed, cell-based-readout assay that uses iCell GlutaNeurons from FUJIFILM Cellular Dynamics, Inc. (FCDI), human glutamatergic enriched neurons derived from induced pluripotent stem (iPS) cells, with measurements taken at 50.33 hours after chemical dosing in a microplate: 96-well plate.CCTE_Mundy_HCI_iCellGluta_NOG_NeuriteCount is one of four components of the CCTE_Mundy_HCI_iCellGluta_NOG assay. It measures neurite outgrowth related to number of neurites using High Content Imaging of fluorescently labelled markers.Data from the assay component CCTE_Mundy_HCI_iCellGluta_NOG_NeuriteCount was analyzed at the endpoint CCTE_Mundy_HCI_iCellGluta_NOG_NeuriteCount in the positive analysis fitting direction relative to DMSO as the negative control and baseline of activity. Using a type of morphology reporter, loss-of-signal activity can be used to understand developmental effects.
Exposure starts 2 hours post-plating by adding 10 ul of the working solution to 90 ul of media in the wells for a 1/10 dilution. Forty-eight hours after chemical treatment cells are fixed by direct addition of 100 ul of warm (37C) Dulbecco's phosphate buffered saline (DPBS) fixative solution containing 8% paraformaldehyde, 8% sucrose, and 0.1% of 3 mg/ml Hoechst 33342 into each well. Primary antibodies are prepared by dilution in Immunocytochemical Staining Buffer (ISB), 10X Dulbecco's PBS, 0.1% Saponin, 5% Bovine Serum Albumin, 0.5% NaN3 (Sodium Azide) and betaIII-tubulin (rabbit anti-betaIII-tubulin, 1:800) followed by Alexa Fluor-488 secondary (1:500) to label neuronal cell bodies and neurites. A Cellomics ArrayScan VTi HCS Reader is used for automated image acquisition and analysis of neurite outgrowth.

[3] = CCTE_Deisenroth_H295R-HTRF_384WELL_ESTRADIOL: CCTE's H295R-HTRF Assay Evaluation of Estradiol Concentration, Deisenroth Lab (AID 2284361; active means hit-call score of the fitted dose curve at least 0.9, where 1 is the maximum; inactive means score below 0.9); settings: actives raise or lower the signal
Experimental: CCTE_Deisenroth_H295R-HTRF_384WELL assay is a cell-based, multiplex-readout assay that uses H295R, a human adrenocortical carcinoma cell line, with measurements taken at 48 hours after chemical dosing in a 384-well microplateCCTE_Deisenroth_H295R-HTRF_384WELL_ESTRADIOL is one of 3 assay components calculated in the CCTE_Deisenroth_H295R-HTRF_384WELL assay (2 hormones and 1 viability components). It is designed to make measurements of hormone induction, a form of inducible reporter, as detected with Homogenous Time Resolved Fluorescence immunoassay technology.This assay endpoint, CCTE_Deisenroth_H295R-HTRF_384WELL_ESTRADIOL, was analyzed with bidirectional fitting relative to DMSO as the negative control and baseline of activity. Using a type of inducible reporter, gain or loss-of-signal activity using Homogenous Time Resolved Fluorescence technology was used to understand synthesis of estradiol in the H295R cell line at 48hr of chemical exposure. […]
Standard operating procedures for the cell culture medium, maintenance, expansion, and cryopreservation of the NCI-H295R adrenocortical carcinoma adherent cell line were adopted directly from guideline specifications7,13. […] Fluorescent endpoint measurements are conducted with a microplate reader equipped with an HTRF-compatible filter set (ex: 320 (10) […]; em: 620 (10) and 665 (10) nM). […]

[4] = CCTE_Deisenroth_H295R-HTRF_384WELL_TESTOSTERONE: CCTE's H295R-HTRF Assay Evaluation of Testosterone Concentration, Deisenroth Lab (AID 2284373; active means hit-call score of the fitted dose curve at least 0.9, where 1 is the maximum; inactive means score below 0.9); settings: actives raise or lower the signal
Summary of the method: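 H295R cells were acclimated 24 h, then exposed 48 h to nine concentrations (0.001–100 uM final) in technical triplicate, n=5. Testosterone in conditioned medium was measured by HTRF (em 620/665 nm). Fitting was bidirectional versus DMSO; CellTiter-Glo viability ran on the same plates.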

[5] = CCTE_Deisenroth_H295R-HTRF_384WELL_CTOX: Cytotoxicity Assessment in CCTE's H295R-HTRF Assay, Deisenroth Lab (AID 2284380)
Summary of the method: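 Luminescent ATP viability readout (CellTiter-Glo 2.0), multiplexed on plates used for hormone sampling, after 48 h chemical exposure. Human H295R cells; final concentrations 0.001–100 uM in nine steps, technical triplicates, five experiments; DMSO baseline.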

[6] = tested on: SRY-box transcription factor 17 (SOX17) Protein Expression, Deisenroth Lab, SOX17 (gene 64321); experiment: CCTE_Deisenroth_DEVTOX-GLR_legacy_Sox17: (Legacy) CCTE's DevTox GLR-Endo Assay Evaluation of SRY-box transcription factor 17 (SOX17) Protein Expression, Deisenroth Lab (AID 2284341; active means hit-call score of the fitted dose curve at least 0.9, where 1 is the maximum; inactive means score below 0.9); settings: actives raise or lower the signal
Summary of the method: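 RUES2-GLR human pluripotent cells differentiated toward endoderm for 48 h, dosed twice at 24 h intervals (1 nM–200 uM, 10 points). Imaging gives % SOX17+ cells (intensity >5x BMAD above pluripotent control median); bidirectional fit versus 0.2% DMSO.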

[7] = tested on: SRY-box transcription factor 2 (SOX2) Protein Expression, Deisenroth Lab, SOX2 (gene 6657); experiment: CCTE_Deisenroth_DEVTOX-GLR_legacy_Sox2: (Legacy) CCTE's DevTox GLR-Endo Assay Evaluation of SRY-box transcription factor 2 (SOX2) Protein Expression, Deisenroth Lab (AID 2284346; active means hit-call score of the fitted dose curve at least 0.9, where 1 is the maximum; inactive means score below 0.9)
Summary of the method: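 Percent Sox2-positive cells was scored by high-content imaging of 5 fields per well. Positivity cutoff was 5x BMAD over the directed endoderm control, and the DMSO median was subtracted. Cells were RUES2-GLR, dosed twice at 24-h intervals over 48 h of differentiation (1 nM-200 uM).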

[8] = Tanguay_ZF_120hpf_MO24: Oregon State University Tanguay Lab 24 Hour Post-fertilization zebrafish Assay for Mortality (AID 2284389; active means hit-call score of the fitted dose curve at least 0.9, where 1 is the maximum; inactive means score below 0.9)
Summary of the method: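 Embryo death at 24 hpf was recorded as present or absent in Tropical 5D zebrafish, dechorionated at 4 hpf and dosed statically from 6 hpf (28C, 0.64% DMSO); 5 uM trimethyltin chloride served as positive control.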

[9] = Tanguay_ZF_120hpf_DP24: Oregon State University Tanguay Lab 24 Hour Post-fertilization zebrafish Assay for Delayed Development (AID 2284390; active means hit-call score of the fitted dose curve at least 0.9, where 1 is the maximum; inactive means score below 0.9)
Experimental: Tanguay_ZF_120hpf is a whole embryo, multiplexed endpoint assay using zebrafish larvae exposed for 120 hours post fertilization on a 96-well plate.Tanguay_ZF_120hpf_DP24 is […] measured or calculated from the Tanguay_ZF_120hpf assay. It is designed to make measurements of zebrafish development as detected with brightfield microscopy of developing zebrafish embryos.Data from the assay component Tanguay_ZF_120hpf_DP24 was analyzed into 1 assay endpoints. This assay endpoint, Tanguay_ZF_120hpf_DP24, was analyzed in the positive analysis fitting direction relative to DMSO as the negative control and baseline of activity. Using a type of morphology reporter, gain-of-signal activity can be used to understand changes in developmentals as they relate to the whole embryo. To generalize the intended target to other relatable targets, this assay endpoint is annotated to the zebrafish development intended target family, where the subfamily is embryonic morphogenesis.
Zebrafish husbandry: Tropical 5D wild-type adult zebrafish were housed in at an approximate density of 1000 per 100 gallon tank at the Sinnhuber Aquatic Research Laboratory, Oregon State University, Corvallis, OR. […] At 24 hpf, embryos were assessed for photomotor response using a custom photomotor response analysis tool (PRAT) and for developmental toxicity endpoints (MO24: mortality at 24 hpf, DP: developmental progression, SM: spontaneous movement, and NC: notochord distortion). At 120 hpf, locomotor activity was measured using Viewpoint Zebralab and assessed for 13 endpoints. Zebrafish acquisition and analysis program (ZAAP), a custom program designed to inventory, acquire, and manage zebrafish data, was used to collect developmental endpoints as either present or absent (i.e., binary responses were recorded). If mortality occurred for an embryo (at either 24 or 120 hpf), the non-mortality endpoints were not measured.

Question: Which AC50 (SERPINA7 (gene 6906)) does the source give for `CCCCCCCCCCCCc1ccccc1S(=O)(=O)O` here?
Answer: 4.89 µM (active)

Question: For `CC#C[C@]1(O)CC[C@H]2[C@@H]3CCC4=CC(=O)CCC4=C3[C@@H](c3ccc(N(C)C)cc3)C[C@@]21C`, which AC50 [1] is on record?
Answer: 27.3 µM (active)

Question: What about the outcome [1] of the same compound?
Answer: inactive

Question: What about the AC50 [2] of the same compound?
Answer: 58.9 µM (active)

Question: And the outcome [2]?
Answer: inactive

Question: And the outcome [3]?
Answer: inactive

Question: What about the outcome [4] of the same compound?
Answer: inactive

Question: What about the outcome [5] of the same compound?
Answer: inactive

Question: For `O=C(O)Cc1cc(I)c(Oc2cc(I)c(O)c(I)c2)c(I)c1`, which AC50 (SERPINA7 (gene 6906)) is on record?
Answer: 0.0197 µM (active)

Question: For `C[C@@H]1C[C@H]2[C@@H]3CCC4=CC(=O)C=C[C@]4(C)[C@@]3(F)[C@@H](O)C[C@]2(C)[C@@]1(O)C(=O)COP(=O)(O)O`, which outcome [6] is on record?
Answer: inactive

Question: And the outcome [7]?
Answer: inactive

Question: Which AC50 (SERPINA7 (gene 6906)) does the source give for `CC(C)(C)CC(C)(C)c1ccc(O)c(-n2nc3ccccc3n2)c1` here?
Answer: 16.3 µM (active)

Question: Which results are given for `C=C(C)C(=O)OCCC(F)(F)C(F)(F)C(F)(F)C(F)(F)C(F)(F)C(F)(F)F`?
Answer: outcome [1]: inactive; outcome [2]: inactive; outcome [8]: inactive; outcome [9]: inactive

Question: With `Cc1cc(C)c(O)c(C)c1` as the compound, how does the outcome (SERPINA7 (gene 6906)) read?
Answer: inactive

Question: With `OCCC(F)(F)C(F)(F)C(F)(F)C(F)(F)C(F)(F)C(F)(F)F` as the compound, how does the outcome [1] read?
Answer: inactive

Question: What about the outcome [2] of the same compound?
Answer: inactive

Question: And the outcome [8]?
Answer: inactive

Question: What about the outcome [9] of the same compound?
Answer: inactive

Question: With `OCCC(F)(F)C(F)(F)C(F)(F)C(F)(F)C(F)(F)C(F)(F)C(F)(F)C(F)(F)F` as the compound, how does the outcome [2] read?
Answer: inactive

Question: What about the outcome [8] of the same compound?
Answer: inactive

Question: And the outcome [9]?
Answer: inactive

Question: For `CC1=C(/C=C/C(C)=C/C=C/C(C)=C/C(=O)O)C(C)(C)CCC1`, which AC50 [6] is on record?
Answer: 0.109 µM (active)

Question: And the AC50 [7]?
Answer: 82.8 µM (active)

Question: Which AC50 (SERPINA7 (gene 6906)) does the source give for `O=[N+]([O-])c1ccc(O)cc1` here?
Answer: 33.3 µM (active) and 47.2 µM (active)

Question: For `ClC1=C(Cl)C(Cl)(Cl)C(Cl)=C1Cl`, which AC50 (SERPINA7 (gene 6906)) is on record?
Answer: 23.9 µM (active)

Question: For `O=C(O)c1ccccc1C(c1ccc(O)cc1)c1ccc(O)cc1`, which AC50 (SERPINA7 (gene 6906)) is on record?
Answer: 49.9 µM (active)

Question: Which results are given for `CC(O)CO` (stereo not given)?
Answer: outcome [6]: inactive; outcome [7]: inactive

Question: For `NC(=O)N1C(=O)C(C(=O)c2cc(Cl)cs2)c2cc(F)c(Cl)cc21` (stereo not given), which AC50 (SERPINA7 (gene 6906)) is on record?
Answer: 7.27 µM (active)

Question: With `CC[C@H](c1ccc(O)cc1)[C@@H](CC)c1ccc(O)cc1` as the compound, how does the AC50 (SERPINA7 (gene 6906)) read?
Answer: 8.97 µM (active)

Question: With `CC[C@H](C)[C@@H](C(=O)O)n1sc2ccccc2c1=O` as the compound, how does the AC50 (SERPINA7 (gene 6906)) read?
Answer: 18.2 µM (active)

Question: For `COc1ccc([N+](=O)[O-])cc1N`, which AC50 (SERPINA7 (gene 6906)) is on record?
Answer: 50 µM (active)
